From article PMC12670160, “A drug-repurposing screen of FDA- and EMA-approved drugs identifies two NF-κB inhibitors active against eumycetoma” (Journal of Antimicrobial Chemotherapy, 2025)
Structures can show the parent of a compound that is named as a salt. Where two headings read alike, the source gives them in different places. The whole screen tested about 5,300 compounds, of which about 130 (2.5%) showed an effect of 50% or more. The sample holds strong results, similar compounds and a random draw of the others, so the mix is not that of the screen.

Test system: M. mycetomatis strain mm55
Settings: primary screen, metabolic activity vs growth control, 96 h, 2 µM, inhibitor
[1] = Madurella mycetomatis metabolic activity at 2µM (%)

Row | Compound | % viability [%] | % viability [1] [%]
1 | CCCCCCCCCCCCCCCC(=O)OC1C(SC)OC(C(NC(=O)C2CC(CCC)CN2C)C(C)Cl)C(O)C1O (stereo not drawn) [ONC0004643, clindamycin palmitate hcl] | 84.71 | –
2 | CN1CCN(C(=O)c2nc3cc(Cl)ccc3[nH]2)CC1 [ONC0003559, jnj10191584] | 96.39 | –
3 | CC(=O)[C@H]1CC[C@H]2[C@@H]3CC=C4C[C@@H](O)CC[C@]4(C)[C@H]3CC[C@]12C [ONC0003199, pregnenolone] | 77.25 | –
4 | CC[C@@]1(O)C(=O)OCc2c1cc1n(c2=O)Cc2c-1nc1cc(F)c(C)c3c1c2[C@@H](N)CC3.CS(=O)(=O)O [ONC0003668, exatecan mesylate] | 59.4 | –
5 | CC(CN(C)C)CN1c2ccccc2Sc2ccccc21 (centres unmarked) [ONC0003228, trimeprazine tartrate] | – | 94.09
6 | CC1(C)Oc2ccc(C#N)cc2[C@@H](OC2=CC(=O)CC2)[C@@H]1O [ONC0003452, pco 400] | 40.31 | –
7 | CCN(CC)CCN1C(=O)C(=Cc2ccc(OC)cc2)Nc2ccccc21 [ONC0005609, caroverine] | 42.25 | –
8 | O=C(Nc1ccc([N+](=O)[O-])cc1Cl)c1cc(Cl)ccc1O [niclosamide] | 70.84 | –
9 | c1cnc(NCc2ccc(CNc3ncccn3)cc2)nc1 [ONC0002000, msx122] | 83.13 | –
10 | C=Cc1c(C)c2cc3nc(c(CC(=O)O)c4[nH]c(cc5nc(cc1[nH]2)C(C)=C5CC)c(C)c4C(=O)O)C(CCC(=O)O)C3C (stereo not drawn) [ONC0000409, chlorophyllin chlorin e6] | 49.9 | –
11 | CC1=C(CCC(=O)O)c2cc3[nH]c(cc4nc(cc5[nH]c(cc1n2)c(C)c5C(C)O)C(C)=C4C(C)O)c(C)c3CCC(=O)O (stereo not drawn) [ONC0002122, hematoporphyrin] | 86.42 | –
12 | CC12CCC(C(Br)C1=O)C2(C)C (stereo not drawn) [ONC0003727, 3bromocamphor] | 127.8 | –
13 | NS(=O)(=O)Nc1ncnc(OCCOc2ncc(Br)cn2)c1-c1ccc(Br)cc1 [ONC0002096, aprocitentan] | 65.83 | –
14 | O=C(O)c1cc(/N=N/c2ccc(S(=O)(=O)Nc3ccccn3)cc2)ccc1O [ONC0000599, sulfasalazine] | 109.1 | –
15 | Cc1cccc(C)c1NC(=O)CN1CCN(CCCC(c2ccc(F)cc2)c2ccc(F)cc2)CC1 [ONC0002360, lidoflazine] | 112.8 | –
16 | Nc1nc(=O)n([C@H]2C[C@H](O)[C@@H](CO)O2)cc1F [ONC0004119, 5fluoro2deoxycytidine] | 7.324 | –
17 | Cc1nc2cc(-n3ncc(C(=O)c4cc5ccccc5[nH]4)c3N)ccc2[nH]1 [ONC0004455, ch5183284 debio1347] | 110.2 | –
18 | O=C(O)/C=C/c1c[nH]cn1 [ONC0003737, cisurocanicacid] | 146.4 | –
19 | CCOC(=O)Nc1nc2ccccc2[nH]1 [ONC0004223, lobendazole] | 137.9 | –
20 | Cc1cn([C@@H]2C[C@@H](O)[C@H](CO)O2)c(=O)[nH]c1=O [ONC0004416, telbivudine sebivo tyzeka] | 98.41 | –
21 | CCCCCCCCCCCC1=C(O)C(=O)C=C(O)C1=O [ONC0001079, embelin] | 49.47 | –

Row | Compound | % viability [%] | % viability [1] [%]
22 | FCc1ccc(OCCOc2ccc(Cl)cc2Cl)c(Cl)n1 [ONC0000095, cym50260] | 81.52 | –
23 | CCCC(=O)Nc1ccc(OCC(O)CNC(C)C)c(C(C)=O)c1 (centres unmarked) [ONC0003369, acebutolol hydrochloride] | 44.26 | –
24 | COc1ccc(Nc2nccc(NCCO)n2)cc1 [ONC0000720, cardiogenolc] | 79.31 | –
25 | CCCC[C@H](NC(C)=O)C(=O)N[C@H]1CC(=O)NCCCC[C@@H](C(=O)O)NC(=O)[C@H](Cc2c[nH]c3ccccc23)NC(=O)[C@H](CCCN=C(N)N)NC(=O)[C@@H](Cc2ccccc2)NC(=O)[C@H](Cc2cnc[nH]2)NC1=O [ONC0002156, bremelanotide acetate] | 73.73 | –
26 | NC1=N[C@H]2[C@H](CCCCC(=O)O)SC[C@H]2N1 [ONC0003635, 2iminobiotin] | 86.51 | –
27 | Cc1cnc(NC(=O)c2cc(Oc3cnc(C(=O)N(C)C)nc3)c3cc(C)oc3c2)cn1 [ONC0005563, pf04937319] | 103.7 | –
28 | FC(F)(F)Oc1ccc2[nH]c(-c3ccc(OCCOCCOc4ccc(-c5nc6cc(OC(F)(F)F)ccc6[nH]5)nc4)cn3)nc2c1 [ONC0000980, ai1049] | 83.7 | –
29 | CC(=O)[C@]1(O)Cc2c(O)c3c(c(O)c2[C@@H](O[C@H]2C[C@H](N)[C@H](O)[C@H](C)O2)C1)C(=O)c1ccccc1C3=O [ONC0004533, idarubicin hcl] | 43.23 | –
30 | N[C@H](Cc1c[nH]cn1)C(=O)O [ONC0001939, dhistidine] | 75.44 | –
31 | COc1cc2c(NC3CCN(C)CC3)nc(N3CCCN(C)CC3)nc2cc1OCCOCCN(C)C [ONC0002054, unc0321] | 65.32 | –
32 | CCCCN(CCCC)CCC(O)c1cc2c(Cl)cc(Cl)cc2c2cc(C(F)(F)F)ccc12 (stereo not drawn) [ONC0003518, halofantrinehcl] | 46.17 | –
33 | COc1ccc(/C=C2\CCCN=C2c2cccnc2)c(OC)c1 [ONC0001889, gts21] | 72.7 | –
34 | CCCCN(CCCC)CC(O)c1cc(Cl)cc2c1-c1ccc(Cl)cc1/C2=C/c1ccc(Cl)cc1 (stereo not drawn) [ONC0000941, lumefantrine] | 75.53 | –
35 | Nc1nc(O)c2ncn(COC(CO)CO)c2n1 [ONC0003983, ganciclovir hydrate] | 92.25 | –
36 | COc1ccc(NS(=O)(=O)c2ccc(I)cc2)cc1N1CCN(C)CC1 [ONC0001661, sb258585] | 76.38 | –
37 | NC(=O)c1nc[nH]c1O [ONC0003682, 5hydroxy1himidazole4carboxamide] | 60.3 | –
38 | O=C(Nc1cc(C(F)(F)F)cc(C(F)(F)F)c1)c1cc(Cl)ccc1O [IKK2 inhibitor V (IMD-0354), IMD-0354] | 2.589 | –
39 | C[C@]12CC[C@@H]3c4ccc(O)cc4CC[C@H]3[C@@H]1CC[C@@H]2O [ONC0000707, estradiol] | 85.31 | –
40 | Cc1coc2c1C(=O)C(=O)c1c-2ccc2c1CCCC2(C)C [ONC0005254, tanshinone iia tanshinone b] | 103.2 | –
41 | CCCCC(=O)O[C@H]1CC[C@H]2[C@@H]3CCc4cc(O)ccc4[C@H]3CC[C@]12C [ONC0000727, estradiol valerate] | 49.76 | –
42 | C[C@H](NC(=O)C(C)(C)Oc1ccc(C(F)(F)F)cn1)[C@@H](Cc1ccc(Cl)cc1)c1cccc(C#N)c1 [ONC0002066, taranabant] | 72.16 | –

Row | Compound | % viability [%] | % viability [1] [%]
43 | CCO/N=C(/C(=O)N[C@@H]1C(=O)N2C(C(=O)O)=C(Sc3nc(-c4cc[n+](C)cc4)cs3)CS[C@H]12)c1nsc(NP(=O)(O)O)n1 [ONC0002991, ceftarolinefosamil] | 80.17 | –
44 | Nc1ncn([C@H]2C[C@H](O)[C@@H](CO)O2)c(=O)n1 [ONC0003115, decitabine] | 79.17 | –
45 | CCCCCCc1ccc(O)cc1O [ONC0000355, hexylresorcinol] | 72.69 | –
46 | O=C1NCN(c2ccccc2)C12CCN(CCCC(c1ccc(F)cc1)c1ccc(F)cc1)CC2 [ONC0003520, fluspirilene] | 48.06 | –
47 | O=C(Nc1cccc(Cl)c1)c1ccccn1 [ONC0004653, vu 0364770] | 68.57 | –
48 | Cc1sc(C)c2c1CCC=C2c1cnc[nH]1 [ONC0000248, tcg1000] | 71.17 | –
49 | C=CC(=O)[O-].[Na+] [ONC0002646, sodium acrylate] | 77.54 | –
50 | CCNC(=O)[C@@H]1CCCN1C(=O)[C@H](CCCNC(=N)N)NC(=O)[C@H](CC(C)C)NC(=O)[C@@H](C)NC(=O)[C@H](Cc1ccc(O)cc1)NC(=O)[C@H](CO)NC(=O)[C@H](Cc1c[nH]c2ccccc12)NC(=O)[C@H](Cc1c[nH]cn1)NC(=O)[C@@H]1CCC(=O)N1 [ONC0002202, alarelin acetate] | 212.3 | –
51 | O=C1O[C@@H](CO)[C@H](O)[C@@H](O)[C@@H]1O [ONC0003123, gluconolactone] | 67.77 | –
52 | CCn1c(=O)n([C@H]2CCCN(c3nccc(-c4cc5ccccc5o4)n3)C2)c2ccccc21 [ONC0001458, tcf2] | 58.53 | –
53 | CO[C@H]1CC[C@H](N(c2cc(C3=CCCCC3)sc2C(=O)O)C(=O)[C@H]2CC[C@H](C)CC2)CC1 [ONC0000943, vch916] | 78.62 | –
54 | O=C(O)CN(CCN(CC(=O)O)CC(=O)O)CCN(CC(=O)O)CC(=O)O [ONC0005432, gadopenteticacid] | – | 103.1
55 | O=C1c2ccccc2C(=O)c2ccccc21 [ONC0002912, anthraquinone] | 73.56 | –
56 | COc1cccc2c1C(=O)c1c(O)c3c(c(O)c1C2=O)C[C@@](O)(C(C)=O)C[C@@H]3O[C@H]1C[C@H](N)[C@H](O)[C@H](C)O1 [ONC0001686, daunorubicin] | 72.25 | –
57 | Cc1cc(O)c2c(c1)C(=O)c1cc(O)cc(O)c1C2=O [ONC0004997, emodin] | 57.84 | –
58 | Ac-PHSCN-NH2 [ONC0000745, atn161 trifluoroacetate salt] | 72.86 | –
59 | CCC(C)CC(C)CCCCCCCCC(=O)N[C@H]1C[C@@H](O)[C@@H](NCCN)NC(=O)[C@@H]2[C@@H](O)CCN2C(=O)[C@H]([C@H](O)CCN)NC(=O)[C@H]([C@@H](O)[C@H](O)c2ccc(O)cc2)NC(=O)[C@@H]2C[C@@H](O)CN2C(=O)[C@H]([C@@H](C)O)NC1=O (some centres unmarked) [ONC0002201, caspofungin acetate] | 69.7 | –
60 | OCC(O)COc1ccc(Cl)cc1 (centres unmarked) [ONC0002159, chlorphenesin] | 67.41 | –
61 | CCOC(=O)Nc1cc2c(c(N)n1)NC(c1ccccc1)=C(C)N2 [ONC0002128, mivobulin] | 3.846 | –
62 | C[N+]1(C)CCC(=C(c2ccccc2)c2ccccc2)CC1 [ONC0004508, diphemanil methylsulfate] | 48.99 | –
